Measured values reported in PubChem BioAssay AID1851 (National Center for Advancing Translational Sciences (NCATS), 2009).
Screen size: about 16,000 compounds; about 5,700 (36%) were called active. Inconclusive results (about 24%) are left out. The list shows a part of the results. Unmarked numbers belong to inactive results. The call rests on the fitted dose curve; in most records, active means well fitted curve in the direction sought with a large enough effect; inconclusive means small, poorly fitted or top-dose-only effect, or effect the other way; inactive means no such curve, though single readings can be large or run the other way.

Target: Cytochrome P450 1A2 (Homo sapiens) (UniProt P05177)
Sequence (P05177 whole entry, looked up): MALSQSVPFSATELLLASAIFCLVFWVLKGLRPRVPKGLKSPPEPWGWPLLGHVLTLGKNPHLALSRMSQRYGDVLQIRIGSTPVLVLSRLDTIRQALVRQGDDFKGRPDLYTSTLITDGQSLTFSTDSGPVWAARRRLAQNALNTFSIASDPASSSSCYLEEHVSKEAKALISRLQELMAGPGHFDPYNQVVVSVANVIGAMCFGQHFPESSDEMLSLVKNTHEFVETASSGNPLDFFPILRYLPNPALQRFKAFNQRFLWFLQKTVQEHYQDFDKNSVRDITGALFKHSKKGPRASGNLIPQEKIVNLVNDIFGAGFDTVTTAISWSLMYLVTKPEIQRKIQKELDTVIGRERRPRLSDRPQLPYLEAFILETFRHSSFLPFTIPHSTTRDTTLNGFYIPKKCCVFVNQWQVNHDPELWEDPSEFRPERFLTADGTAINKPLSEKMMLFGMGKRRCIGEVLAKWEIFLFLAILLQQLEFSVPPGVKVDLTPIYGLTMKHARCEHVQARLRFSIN
Test: Cytochrome panel assay with activity outcomes
Details: recombinant CYP, pro-luciferin dealkylation, luminescence, p450-cyp1a2; series mostly up to 57.1 µM; activity, negative = inhibition: at the top concentration
On the % scale 0 is the no-effect control and ±100 the full control effect.

| SMILES | activity, negative = inhibition | AC50 |
| --- | --- | --- |
| CCSc1nc2sc3c(c2c(=O)[nH]1)CC(C)(CC)OC3 (stereo not given) | -26.5% | – |
| Cc1ccc(NC(=O)CCC(=O)c2ccc(F)cc2)cc1Cl | – | 6310 nM (active) |
| CCOc1cccc(OCCCNCCCOC)c1 | – | 8910 nM (active) |
| O=C(CSCc1cccc(Br)c1)N/N=C/c1ccc2c(c1)OCO2 | – | 2510 nM (active) |
| COC(=O)c1ccc(CSc2nc3cc(Cl)ccc3s2)o1 | – | 2000 nM (active) |
| O=C(Nc1ccccc1)c1cc([N+](=O)[O-])ccc1Cl | – | 631 nM (active) |
| Cc1cccc(NC(=S)NC(=O)c2cc(-c3ccccc3)nc3ccccc23)c1 | – | 8910 nM (active) |
| C#C[C@@]1(O)CC[C@@H]2[C@@H]3CCC4=CC(=O)CC[C@@H]4[C@H]3CC[C@]21C | -14.1% [at 25.6 µM] | – |
| COC(=O)c1ccc(Cl)c(NC(=O)c2ccc(-c3ccccc3)cc2)c1 | -27% | – |
| CNc1nc(-c2cccc(C#N)c2)nc2ccccc12 | – | 79.4 nM (active) |
| Cn1c(=O)c2[nH]c(CCS)nc2n(C)c1=O | -15.3% [at 11.4 µM] | – |
| CCCCOc1ccc(C(=O)N/C(=C\c2cccc([N+](=O)[O-])c2)C(=O)OCCC)cc1 | -18.3% | – |
| CNc1nc(-c2ccccc2OC)nc2ccccc12 | – | 398 nM (active) |
| COc1ccc(CC(=O)O/N=C(\N)Cc2ccc(OC)cc2)cc1 | -29.9% | – |
| CC(C)CNC(=O)c1ccc(COc2ccc(Cl)cc2Cl)o1 | – | 14100 nM (active) |
| CCOc1ccc(C(=O)Nc2ccc(NC(=O)c3ccco3)c(Cl)c2)cc1Br | -16.5% | – |
| Cc1ccc(C(=O)COC(=O)c2ccccc2N2C(=O)C3C4CCC(C4)C3C2=O)cc1C (stereo not given) | -26.5% | – |
| CCc1cc2c(c(CC)n1)CCC(=O)N2Cc1ccc(-c2ccccc2-c2nn[nH]n2)cc1 | -18.6% | – |
| COc1ccccc1-c1nccc(-n2ccnc2)n1 | – | 158 nM (active) |
| COC(=O)c1cc(OC)c(OC)cc1NC(=S)N1CCCCC1 | – | 1580 nM (active) |
| O=C(O)CCC(=O)c1ccc(Cl)cc1 | -17.8% [at 11.4 µM] | – |
| O=C(O)CCc1c2ccc(=O)c(O)c-2oc2c(O)c(O)ccc12 | -3.96% [at 2.29 µM] | – |
| C[C@@H]1NCC[C@H](CC(=O)O)[C@H]1CC(=O)O | -6.87% [at 11.4 µM] | – |

| SMILES | activity, negative = inhibition | AC50 |
| --- | --- | --- |
| CN(Cc1ccco1)c1ncnc2ccc(-c3cccnc3)cc12 | – | 316 nM (active) |
| Clc1ccc(CSc2nnc(-c3cccnc3)o2)cc1 | – | 3550 nM (active) |
| Cc1nnsc1SCC(=O)O | -5.81% | – |
| O=C1CCCN1c1ccc(S(=O)(=O)Oc2cccc(Cl)c2)cc1[N+](=O)[O-] | – | 15800 nM (active) |
| Nc1cc(=O)[nH]c(N)n1 | -20.6% | – |
| COC(=O)N1CCC2(CC1)CN(c1ccncc1)C2 | -19.9% | – |
| CN(C)Cc1cc(C(C)(C)C)ccc1-c1ccc(C(C)(C)C)cc1CN(C)C | -17.9% [at 2.29 µM] | – |
| O=C(CSc1nc2ccccc2s1)N1c2ccccc2Sc2ccccc21 | – | 708 nM (active) |
| CN1C(=C2C(=O)OC(C)(C)OC2=O)Sc2ccccc21 | – | 11200 nM (active) |
| COc1ccc(C2/C(=C(/O)c3ccc(Cl)cc3)C(=O)C(=O)N2CCN2CCOCC2)c(OC)c1 (stereo not given) | -25.5% | – |
| COc1ccc(CN2CCN(C(=O)CC(C)C)CC2)c(OC)c1OC | 23.3% | – |
| O=C(N/N=C/c1ccc(OCc2ccccc2)cc1)c1cccs1 | – | 3160 nM (active) |
| Cc1cccc(Nc2ccccc2C(=O)O)c1C | – | 5010 nM (active) |
| CC1Cc2ccccc2N1C(=O)C1CCCCN1S(=O)(=O)c1ccccc1 (stereo not given) | -7.61% | – |
| Cc1cc(C)cc(C(=O)N(NC(=O)Nc2ccc(Cl)cc2)C(C)(C)C)c1 | -5.9% | – |
| COc1ccc(C[C@@H]2c3cc(OC)c(OC)cc3CC[N@+]2(C)CCC(=O)OCCCCCOC(=O)CC[N@@+]2(C)CCc3cc(OC)c(OC)cc3[C@H]2Cc2ccc(OC)c(OC)c2)cc1OC | 0.265% [at 25.6 µM] | – |
| Cc1ccc(NC(=O)CSc2nnc(-c3ccncc3)o2)cc1 | -19.3% | – |
| CCOC(=O)c1sc(=N)n(-c2ccc(OC)cc2)c1C | – | 1260 nM (active) |
| Nc1cc(C(=O)O)[nH]c(=O)n1 | -6.95% [at 11.4 µM] | – |
| COc1ccc2oc(-c3ccc(C)c(NC(=O)c4ccc(N5CCOCC5)c([N+](=O)[O-])c4)c3)nc2c1 | -27% | – |
| Cc1cnc(CNc2nc(-c3ccc4c(c3)OCO4)nc3ccccc23)cn1 | – | 2000 nM (active) |
| CC(C)(C)N1C(=O)[C@H]2[C@H]3[C@H](O)[C@H](O)C/C(=N/NC(=O)OCc4ccccc4)[C@@H]3CC[C@@H]2C1=O | -5.49% [at 11.4 µM] | – |
